Tb PYK inh – blocks Trypanosoma brucei pyruvate kinase. 0.12% of 410,000 active. Q57TT1. Potency, µM (doses to about 76.8 µM), for the others: at the top dose activity, negative = inhibition, hits mostly inhibitors. TbPYK enzyme, Kinase-Glo Plus ATP luminescence, 45 min. AID 624173; also: nearly all actives have a fitted effect of over 50% in size
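T. brucei PYK with substrate was exposed to pin-transferred compounds across a concentration series, then started with 130 uM ADP (final). After 45 min at room temperature, Kinase-Glo Plus luminescence was read, normalized and curve-fitted.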
Giardia FBPA inh-1 – inhibitors of Giardia lamblia fructose-1,6-bisphosphate aldolase; A8B2U2; purified Giardia FBPA; Potency, µM (top dose mostly 59.6 µM), inactives show at the highest dose activity, negative = inhibition, hits mostly inhibitors; 0.71% of 290,000 active; also: nearly all actives have a fitted effect of over 55% in size
Target sequence (A8B2U2 whole entry, looked up): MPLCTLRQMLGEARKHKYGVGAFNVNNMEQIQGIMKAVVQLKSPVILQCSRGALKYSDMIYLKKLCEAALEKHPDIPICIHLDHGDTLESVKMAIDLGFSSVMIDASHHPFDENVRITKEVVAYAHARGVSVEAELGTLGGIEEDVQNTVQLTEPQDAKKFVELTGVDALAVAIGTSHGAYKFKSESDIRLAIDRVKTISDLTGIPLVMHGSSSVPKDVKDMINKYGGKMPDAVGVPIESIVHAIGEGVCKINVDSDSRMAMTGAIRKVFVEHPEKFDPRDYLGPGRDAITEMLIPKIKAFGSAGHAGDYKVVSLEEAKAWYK
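Giardia FBPA (40 nM reagent) was preincubated 10 min at RT with compound (up to 57.5 uM final), then substrate plus GAPDH/TPI/NAD/arsenate coupling system with diaphorase/resazurin was added; resorufin fluorescence (525/598 nm) was read after 20 min.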
RE007 growth inh – less growth of the S. pombe RE007 Vpr strain; 0.21% of 360,000 active; AID 651644; S. pombe RE007 Vpr strain, BacTiter-Glo ATP luminescence, 24 h; Potency, µM (top dose mostly 92.2 µM), for inactives: at the top dose activity change, negative = less growth, most hits filed as inhibitors; active = well fitted falling curve with a large enough effect; inconclusive = small, poorly fitted or top-dose-only effect; inactive = no such curve, though single readings can be large or run the other way; also: nearly all actives have a fitted effect of over 50% in size
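Fission yeast RE007 carrying one integrated HIV-1 vpr copy, seeded at OD 0.01 in PMG+AL medium with 23 nL pinned compound. Grown 24 h at 30 degrees; viability read by BacTiter-Glo luminescence after 5 min.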
LmPK inh – inhibitors of Leishmania mexicana pyruvate kinase; Q27686; 0.37% of 290,000 active; purified LmPK, Kinase-Glo ATP luminescence, 1 h; Potency, µM (top dose mostly 57.5 µM), without a hit: at the top dose activity change, negative = inhibition, hits mostly inhibitors
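qHTS format; LmPK 0.1 nM; substrates PEP 0.5 mM and ADP 0.1 mM. One-hour room-temperature incubation, then coupled luciferase luminescence; 0.5 nM enzyme wells mark activation.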
Giardia growth – blocks growth of Giardia lamblia trophozoites; Potency, µM (highest dose often 57.5 µM), inactives show top-dose activity change, negative = inhibition, actives largely listed as inhibitors; Giardia lamblia trophozoite growth inhibition; 5% of 1,500 active; shares compounds with Giardia FBPA inh-1;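 also: trophozoites exposed to compound for 48 h at 37 °C; nearly all actives have a fitted effect of over 70% in size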
Mammal cell tox – counter-screen for Giardia aldolase inhibitors: mammalian cell toxicity | 4% of 1,500 active | shares compounds with Giardia FBPA inh-1 | Potency, µM (doses to about 57.5 µM), for inactives: top-dose viability change, negative = toxicity, hits mostly inhibitors | mammalian cell viability counter-screen, qHTS;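 also: Chinese hamster ovary cells used as mammalian cytotoxicity surrogate; viability measured as cellular ATP by luminescence; compound exposure lasted 48 h before reading; nearly all actives have a fitted effect of over 60% in size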
Giardia FBPA inh-2 – confirmation of Giardia fructose-bisphosphate aldolase inhibitors. purified Giardia aldolase enzyme activity, qHTS. shares compounds with Giardia FBPA inh-1. Potency, µM (doses to about 57.5 µM), for inactives: at the top dose activity change, negative = inhibition, usual class: inhibitors. 5% of 1,500 active; also: nearly all actives have a fitted effect of over 45% in size
Rabbit FBPA inh – rabbit FBP aldolase inhibition by Giardia aldolase hits | shares compounds with Giardia FBPA inh-1 | 4% of 1,500 active | Rabbit muscle FBPA enzyme inhibition, selectivity counter-screen | Potency, µM (doses to about 57.5 µM), without a hit: top-dose activity, negative = inhibition, hits mostly inhibitors; also: nearly all actives have a fitted effect of over 60% in size
Target sequence (P00883 whole entry, looked up): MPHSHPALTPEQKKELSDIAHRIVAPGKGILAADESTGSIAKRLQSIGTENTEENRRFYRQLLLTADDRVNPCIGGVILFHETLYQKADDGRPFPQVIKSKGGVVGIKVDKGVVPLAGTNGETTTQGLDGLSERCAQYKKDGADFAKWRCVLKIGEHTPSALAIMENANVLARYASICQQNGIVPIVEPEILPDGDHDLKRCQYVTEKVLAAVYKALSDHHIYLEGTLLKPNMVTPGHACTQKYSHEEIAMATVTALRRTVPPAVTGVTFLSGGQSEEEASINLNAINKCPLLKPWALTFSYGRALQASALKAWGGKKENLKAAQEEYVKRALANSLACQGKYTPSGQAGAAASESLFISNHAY
GAPDH coupling – GAPDH inhibition flagged for Giardia aldolase hits; GAPDH coupling enzyme counterscreen, biochemical, qHTS; 6% of 1,500 active; Potency, µM (titrated, usually from 57.5 µM), for the others: at the top dose activity change, negative = inhibition, most hits filed as inhibitors; shares compounds with Giardia FBPA inh-1; also: nearly all actives have a fitted effect of over 55% in size
* hit, by the source's call; ? = inconclusive; . = not tested or not shown; [ ] = another dose, or the depositor's remark. Most compounds without a hit are left out; they make up all but 0.95% or so of the library. Unless noted, calls follow the shape of the dose curve; as a rule, active = well fitted curve in the direction sought with a large enough effect; inconclusive = small, poorly fitted or top-dose-only effect, or another doubt; inactive = no such curve, though single readings can be large; an effect the other way counts as inactive or inconclusive. % is scaled to controls: 0 for no effect and ±100 for the full control effect; potency is read from the fitted curve at half-maximal effect.

SMILES	Tb PYK inh	Giardia FBPA inh-1	RE007 growth inh	LmPK inh	Giardia growth	Mammal cell tox	Giardia FBPA inh-2	Rabbit FBPA inh	GAPDH coupling
CCCCN(CCCC)S(=O)(=O)c1ccc(C(=O)Nc2nnc(COC)o2)cc1	-5.0%	14.6%	-8.9%	1.5%	.	.	.	.	.
C1CCCCCC(=NNc2nn[nH]n2)CCCCC1	-5.7%	15.8µM*	-16.7%	-0.9%	-22.4%	1.6%	6.3%	3.8%	3.9%
O=C(CN1C(=O)COc2ccc(S(=O)(=O)N3CCCCCC3)cc21)N1CCN(c2ccccc2)CC1	-1.5%	.	.	.	.	.	.	.	.
CCC(C)NCCOc1ccc(C(C)(C)c2ccccc2)cc1 (stereo unspecified)	-4.4%	17.7µM*	6.6%	9.7%	?	-9.1%	8.9%	9.8%	-0.4%
Nn1cnnc1N/N=C/c1ccc(Cl)c([N+](=O)[O-])c1	2.1%	12.6µM*	-14.2%	-0.8%	-12.7%	6.6%	?	?	?
Cc1ccc2oc(=O)c(/C=C(\O)c3ccco3)nc2c1	2.0%	19.9µM*	-8.7%	7.3%	12.3%	7.7%	-17.1%	0.8%	-2.2%
Nc1[nH]c(C(=O)c2ccccc2)c(-c2cccc3ccccc23)c1C(=O)NCc1ccccc1	-1.8%	.	-6.9%	.	.	.	.	.	.
COc1cc(OC)c(N(C)C(=O)Cn2ncc3c(=O)oc4ccccc4c32)cc1Cl	-4.9%	.	.	.	.	.	.	.	.
Brc1ccc(-c2nc3c4ccccc4ccn3c2Cc2ccccc2)cc1	2.0%	.	1.8%	.	.	.	.	.	.
CC1CCN(C(=O)NC(=O)c2ccccc2)CC1	8.6%	.	-26.8%	-3.6%	.	.	.	.	.
CCOC(=O)N1CCN(C2CC(=O)N(c3ccccc3)C2=O)CC1 (stereo unspecified)	3.2%	2.6%	-14.8%	-5.4%	.	.	.	.	.
CC(C)[C@H](NC(=O)[C@@H](Cc1c[nH]c2ccccc12)NC(=O)[C@H](Cc1ccc(O)cc1)NC(=O)[C@@H](N)CC(=O)O)C(=O)N[C@H](Cc1c[nH]c2ccccc12)C(=O)N[C@H](Cc1c[nH]c2ccccc12)C(=O)N[C@@H](CCCCN)C(N)=O	.	4.6%	.	.	.	.	.	.	.
CN1C(=O)/C(=C/C=C/c2ccco2)C(=O)NC1=S	-10.2%	15.8µM*	-2.0%	10.2%	27.8%	-5.0%	-20.4%	6.1%	22.5%
CCCn1nnc(NC(=S)NC(=O)C(C)(C)C)n1	-10.8%	5.61µM*	-21.4%	-4.8%	-3.7%[38.3 µM]	-6.9%	-0.9%	-4.3%	-5.4%
C[C@@H](O[C@H]1OCCN(Cc2n[nH]c(=O)[nH]2)[C@@H]1c1ccc(F)cc1)c1cc(C(F)(F)F)cc(C(F)(F)F)c1	-6.5%	.	.	.	.	.	.	.	.
Nc1cc(N)cc(-c2nc3ccccc3[nH]2)c1	10.0%	-1.8%	-9.0%	-1.2%	.	.	.	.	.
CCN(CC)c1ccc(C=C2C(=O)NC(=S)NC2=O)cc1	?	14.1µM*	8.0%	-18.1%	14.1µM*	0.5%	-9.8%	-0.9%	4.7%
CCNC(=S)NS(=O)(=O)c1ccc(Cl)cc1	1.1%	7.08µM*	11.9%	0.8%	25.1%	-3.4%	5.2%	1.0%	9.7%
Cc1cc(C)cc(N2C(=O)CC(Sc3ncn[nH]3)C2=O)c1 (stereo unspecified)	-15.2%	19.9µM*	-7.8%	-3.3%	22.4%	-3.7%	4.3%	3.6%	10.8%
CCn1c(O)c(C#N)c(C)cc1=O	-0.4%	12.6µM*	-2.5%	4.5%	?	28.2%	?	?	?
CC(=NCc1ccco1)c1c(C)[nH]n(-c2nc3ccccc3s2)c1=O	-4.6%	1.0%	?	-3.0%	.	.	.	.	.
Cc1ccc(C(=O)N/N=C\c2ccc([N+](=O)[O-])o2)cn1	-3.1%	11.2µM*	-11.7%	2.5%	3.16µM*	-19.2%	-7.2%	-3.4%	1.3%
CSc1nccn1C(=O)c1ccccc1[N+](=O)[O-]	-13.2%	28.2µM*	-2.9%	3.9%	10.7%[10.4 µM]	9.0%	-14.3%	-11.5%	-9.8%
CCc1nnc(N/N=C/c2ccccc2F)n1N	2.7%	19.9µM*	-11.2%	1.1%	71.3%	-2.0%	?	-17.0%	-2.3%
Cc1ccc(-n2c(=O)c3ccc(C(=O)NCc4ccccc4Cl)cc3n(Cc3cccc(F)c3)c2=O)cc1	-1.8%	.	.	.	.	.	.	.	.
SMILES	Tb PYK inh	Giardia FBPA inh-1	RE007 growth inh	LmPK inh	Giardia growth	Mammal cell tox	Giardia FBPA inh-2	Rabbit FBPA inh	GAPDH coupling
O=C(N/N=C/c1ccccn1)c1cc([N+](=O)[O-])cc([N+](=O)[O-])c1	-10.9%	9.98µM*	-11.2%	0.4%	25.1µM*	?	0.8%	-7.6%	-6.0%
O=C(N/N=C/c1ccccn1)c1cccc([N+](=O)[O-])c1	5.1%	15.8µM*	2.8%	-0.9%	-26.8%	?	15.1%	-2.9%	8.1%
CN(C)C(CNC(C(=O)Nc1ccc([N+](=O)[O-])cc1Br)c1ccccc1)c1ccccc1 (stereo unspecified)	21.0%	19.9µM*	-13.1%	-0.2%	-11.6%[10.4 µM]	-20.1%	1.0%	-4.3%	1.6%
Cc1ccc(N2CCN(C(=O)c3cn(C)c4ccc(S(=O)(=O)N(C)C5CCCCC5)cc4c3=O)CC2C)cc1 (stereo unspecified)	0.8%	.	.	.	.	.	.	.	.
N=C1/C(=C/c2coc3ccccc3c2=O)C(=O)N=C2SC(c3ccco3)=NN12	-5.5%	15.8µM*	10µM*	6.9%	-14.1%	3.5%	-2.1%	6.2%	10.9%
CC(=O)Oc1ccc2c(c1OC(C)=O)OCC1(O)Cc3c(cc(OC(C)=O)c(OC(C)=O)c3OC(C)=O)C21 (stereo unspecified)	.	-2.2%	.	.	.	.	.	.	.
